# Results taken from PubChem BioAssay (NCATS).
# Unmarked numbers belong to inactive results.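 Rule for the calls: active = compounds whose dose series gives a full or clear partial fitted curve of increased nuclear translocation; inconclusive = weak partial curve or effect only at the top dose; inactive = no dose-dependent translocation response.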
# Molecular target: Glucocorticoid receptor (Homo sapiens) (UniProt P04150)
# Experiment: GR-GFP Redistribution (AID 450)
# Details: U2OS GR-GFP nuclear translocation, laser cytometry, 2 h; series mostly up to 20.6 µM
# Potency is the fitted concentration of half-maximal effect.
# Sequence of Glucocorticoid receptor (Homo sapiens) (P04150 whole entry, looked up): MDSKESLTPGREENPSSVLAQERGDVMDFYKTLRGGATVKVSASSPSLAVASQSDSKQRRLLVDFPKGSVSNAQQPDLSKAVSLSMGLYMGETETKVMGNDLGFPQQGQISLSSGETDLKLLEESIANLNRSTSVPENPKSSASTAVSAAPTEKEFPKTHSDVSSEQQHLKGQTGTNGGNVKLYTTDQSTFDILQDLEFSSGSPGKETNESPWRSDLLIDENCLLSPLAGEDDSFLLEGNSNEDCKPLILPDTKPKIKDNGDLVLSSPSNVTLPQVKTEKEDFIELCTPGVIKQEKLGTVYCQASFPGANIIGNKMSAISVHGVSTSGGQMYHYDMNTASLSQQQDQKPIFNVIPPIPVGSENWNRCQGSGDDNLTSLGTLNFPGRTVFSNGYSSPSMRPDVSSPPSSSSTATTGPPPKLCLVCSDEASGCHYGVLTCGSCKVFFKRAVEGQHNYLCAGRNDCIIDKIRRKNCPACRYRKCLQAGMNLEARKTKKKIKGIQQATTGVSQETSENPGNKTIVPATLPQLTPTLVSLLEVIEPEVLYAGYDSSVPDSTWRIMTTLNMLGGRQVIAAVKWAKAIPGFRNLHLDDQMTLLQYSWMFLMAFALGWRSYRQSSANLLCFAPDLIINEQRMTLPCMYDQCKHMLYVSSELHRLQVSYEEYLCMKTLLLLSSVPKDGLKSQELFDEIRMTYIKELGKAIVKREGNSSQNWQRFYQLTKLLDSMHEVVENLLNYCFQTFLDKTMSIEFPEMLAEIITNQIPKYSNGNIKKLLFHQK
row,SMILES,Potency [µM]
1,COc1ccc2c(c1OC)C(=O)N1c3ccccc3C(=O)N(c3ccc(F)cc3)C21 (stereo not given),> 20.6
2,CCc1nc2sc3c(c2c(=O)o1)CCCC3,> 20.6
3,CCOC(=O)c1c(SC)nc(SC)c2c1CCC2,> 20.6
4,Clc1ccc(-c2nnc3sc(Cc4cccs4)nn23)c(Cl)c1,> 20.6
5,CN(C)c1nc(OCCOC(=O)Nc2ccc(Cl)cc2Cl)nc(N(C)C)n1,> 20.6
6,CCc1nnc(NC(=O)CSc2nc(C)c3c(c2C#N)CCCC3)s1,> 20.6
7,CCc1nnc(NC(=O)c2c(O)c3c([nH]c2=O)CCCC3)s1,> 20.6
8,CC1(C)Cc2c(sc3c2C2=NCCN2C=N3)CO1,> 20.6
9,CCC1CCCCN1c1nc(-c2cccc(OC)c2O)nc2ccccc12 (stereo not given),> 20.6
10,N#Cc1c(N2CCOCC2)nc(N2CCCCC2)c2c1CCN(C1CCCCC1)C2,> 20.6
11,c1ccc(C2Nc3ccccc3-c3nc4ccccc4n32)nc1 (stereo not given),> 20.6
12,COc1ccc(Cn2c(N)c(C#N)c3nc4ccccc4nc32)cc1OC,> 20.6
13,Cc1nnc(NCc2n[nH]c(=O)c3ccccc23)c2ccccc12,> 20.6
14,CCOC(=O)c1cc2c(=O)n3cccc(C)c3nc2n(CCc2ccccc2)c1=N,> 20.6
15,CCN(CC)CCNc1nc(-c2ccco2)c2c(c1C#N)CC(C)(C)OC2,> 20.6
